# Measured values taken from PubChem BioAssay (EPA / NIEHS).
# Where “and” joins values, the source holds several entries; their conditions need not be identical. Equal entries are not always repeated. Records with an inconclusive call do not appear. Some structures have more than one record in an assay (separate samples or runs), and their calls can disagree. Calls of active or inactive are those of the source. The calls were made as follows: active = hit-call score of the fitted dose curve at least 0.9, where 1 is the maximum; inconclusive = response in the unintended direction; inactive = score below 0.9.
# Columns and labels:
# [1] = TOX21_p53_BLA_p4_viability: Viability Assessment in the Tox21 HCT-116 p53 Agonism Beta-lactamase Assay, Phase 4 (AID 2283597);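 also: hits lower the luminescence signal meaning cytotoxicity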
# Outline: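 Following a 16 h exposure at 37C, the treated HCT116 wells were first read for the FRET ratio. They were then lysed with CellTiter-Glo, and ATP luminescence was recorded after 30 min at room temperature.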
# [2] = target: Cellular tumor antigen p53 (Homo sapiens) (UniProt P04637); assay: TOX21_p53_BLA_p5_ratio: Tox21 HCT-116 p53 Agonism Beta-lactamase Assay, Ratio, Phase 5 (AID 2283599)
# Sequence of Cellular tumor antigen p53 (Homo sapiens) (P04637 whole entry, looked up): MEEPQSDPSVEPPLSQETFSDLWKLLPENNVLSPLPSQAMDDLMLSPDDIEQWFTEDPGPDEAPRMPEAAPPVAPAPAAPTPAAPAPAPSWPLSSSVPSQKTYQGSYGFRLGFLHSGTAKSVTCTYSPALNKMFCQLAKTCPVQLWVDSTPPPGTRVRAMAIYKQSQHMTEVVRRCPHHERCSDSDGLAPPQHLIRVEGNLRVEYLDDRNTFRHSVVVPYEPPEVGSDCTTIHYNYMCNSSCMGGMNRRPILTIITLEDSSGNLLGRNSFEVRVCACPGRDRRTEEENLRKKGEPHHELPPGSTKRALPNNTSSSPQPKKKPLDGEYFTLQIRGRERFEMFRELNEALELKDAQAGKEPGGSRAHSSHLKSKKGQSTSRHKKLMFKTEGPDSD
# Outline: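 Beta-lactamase reporter ratio (blue 460 nm over green 530 nm, 405 nm excitation) after 2 h CCF4-AM loading, in HCT-116 cells exposed 16 h at 37 C to compounds pinned at 217-fold dilution. Increases relative to DMSO baseline scored.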
# [3] = target: Cellular tumor antigen p53 (Homo sapiens) (UniProt P04637); assay: TOX21_p53_BLA_p4_ratio: Tox21 HCT-116 p53 Agonism Beta-lactamase Assay, Ratio, Phase 4 (AID 2283601)
# Outline: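 Signal is the blue/green (460nm/530nm) ratio of cleaved versus uncleaved CCF4-AM substrate, read after 2 h substrate loading. Cells were HCT116 carrying the p53-responsive beta-lactamase reporter, dosed 16 h at 37C, 5% CO2; CellTiter-Glo measured in parallel.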
# [4] = Tanguay_ZF_120hpf_MORT_legacy: (Legacy) Oregon State University Tanguay Lab 120 Hour Post-fertilization zebrafish Assay for Mortality (AID 2283633);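 as to AC50: fitted as increase in binary mortality versus DMSO negative control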
# Outline: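 Static waterborne exposure from 6 to 120 hpf at 28C of single dechorionated wild-type (5D) embryos per well, 0.64% DMSO final. Death recorded present/absent by brightfield at 24 and 120 hpf.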
# [5] = Tanguay_ZF_120hpf_YSE_legacy: (Legacy) Oregon State University Tanguay Lab 120 Hour Post-fertilization zebrafish Assay for Yolk Sac Edema (AID 2283634)
# Outline: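 Presence or absence of yolk sac edema was recorded at 120 hpf in surviving larvae. These were wild-type Tropical 5D embryos, chorion removed at 4 hpf, held in static exposure at 28C from 6 hpf with 0.64% DMSO vehicle.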
# [6] = Tanguay_ZF_120hpf_EYE_legacy: (Legacy) Oregon State University Tanguay Lab 120 Hour Post-fertilization zebrafish Assay for Eye Malformation (AID 2283636)
# Outline: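 Read-out is binary presence or absence of eye malformation, scored by brightfield microscopy at 120 hpf. Single larvae were exposed from 6 hpf in embryo medium containing 0.64% DMSO, with DMSO as baseline.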
# [7] = TOX21_p53_BLA_p5_viability: Viability Assessment in the Tox21 HCT-116 p53 Agonism Beta-lactamase Assay, Phase 5 (AID 2283600)
# Outline: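 After the 460/530 nm beta-lactamase measurement, the wells received an ATP-detection luciferase reagent; signal was read 30 min later at RT. Compound treatment lasted 16 h on cells pre-incubated 5 h post-seeding.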
# [8] = Tanguay_ZF_120hpf_SNOU_legacy: (Legacy) Oregon State University Tanguay Lab 120 Hour Post-fertilization zebrafish Assay for Snout Malformation (AID 2283637)
# Outline: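 Snout malformation read as a yes/no call on brightfield images of 120 hpf larvae (Tropical 5D strain). Static exposure began at 6 hpf on dechorionated embryos in 0.64% DMSO, with gain of signal analysed versus DMSO controls.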
# [9] = Tanguay_ZF_120hpf_AXIS_legacy: (Legacy) Oregon State University Tanguay Lab 120 Hour Post-fertilization zebrafish Assay for Body Axis Malformation (AID 2283635)
# Outline: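 Binary scoring of axis defects at 120 hpf under brightfield, fitted positive versus DMSO. Tropical 5D embryos, chorion removed by pronase at 4 hpf, were singly exposed in sealed, dark plates at 28C from 6 hpf; DMSO 0.64% final.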
# [10] = Tanguay_ZF_120hpf_JAW_legacy: (Legacy) Oregon State University Tanguay Lab 120 Hour Post-fertilization zebrafish Assay for Jaw Malformation (AID 2283638)
# Outline: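 Binary jaw-malformation call at 120 hpf by brightfield microscopy. Embryos (Tropical 5D strain, chorion removed at 4 hpf) were dosed statically at 6 hpf, one per well, at 28C with 0.64% DMSO. Embryos that died were not scored.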
Structure (SMILES),outcome [1],outcome [2],outcome [3],outcome [4],outcome [5],outcome [6],outcome [7],outcome [8],AC50 [1],AC50 [2],AC50 [7],AC50 [3],outcome [9],outcome [10],AC50 [4]
CC1(C)NC(=O)NC1=O,inactive,inactive,inactive,inactive,inactive,inactive,,,,,,,,,
CC(=O)Oc1ccccc1C(=O)O,inactive,inactive,inactive,inactive,inactive,,inactive,inactive,,,,,,,
CN[C@H]1CC[C@@H](c2ccc(Cl)c(Cl)c2)c2ccc(S(N)(=O)=O)cc21,,,,inactive,inactive,,,inactive,61.9 µM (active),82.5 µM (active),85.5 µM (active),86.1 µM (active),inactive,inactive,
COc1cc(-c2nc(NC(=O)c3cc4cc(C)cc(C)c4n3CC(=O)O)sc2CCC2CCCCC2)c(OC)cc1Cl,,,,inactive,inactive,inactive,,inactive,2.1 µM (active),9.04 µM (active),3.51 µM (active),3.39 µM (active),,,
Cc1cccc([N+](=O)[O-])c1C,inactive,inactive,,inactive,inactive,inactive,inactive,inactive,,,,,,inactive,
CCCCc1ccc2c(n1)[C@@H](c1ccc(OC)cc1C[C@H](C)C(=O)O)[C@H](C(=O)O)[C@H]2c1ccc2c(c1)OCO2,inactive,inactive,,inactive,inactive,inactive,,inactive,,,,,inactive,inactive,
COc1cc(S(=O)(=O)O)c(C)cc1N=Nc1c(O)ccc2cc(S(=O)(=O)O)ccc12,inactive,inactive,inactive,inactive,inactive,inactive,,inactive,,,,,,inactive,
c1cc(-c2ccncc2)ccn1,inactive,inactive,inactive,inactive,inactive,inactive,inactive,inactive,,,,,,,
CN1CCCC1=O,inactive,inactive,inactive,inactive,inactive,inactive,inactive,,,,,,inactive,,
NCC1(Cc2noc(=O)[nH]2)CCCCC1,inactive,inactive,inactive,inactive,inactive,inactive,,inactive,,,,,inactive,,
Clc1cc(Cl)c(Cl)cc1Cl,inactive,inactive,inactive,inactive,,inactive,inactive,,,,,,,inactive,
CNC(=O)[C@H]1O[C@@H](n2cnc3c(NCc4cc(Cl)ccc4OCc4cc(C)no4)ncnc32)[C@H](O)[C@@H]1N,inactive,inactive,inactive,inactive,inactive,,inactive,inactive,,,,,,inactive,
O=C(O)CCCCC(=O)O,inactive,inactive,inactive,inactive,inactive,inactive,inactive,inactive,,,,,,inactive,
NS(=O)(=O)c1cc2c(cc1Cl)NCNS2(=O)=O,inactive,inactive,inactive,inactive,inactive,inactive,inactive,inactive,,,,,inactive,,
CC(=O)C(C)=CC1C(C)=CCCC1(C)C (centres undefined),inactive,inactive,,inactive,,inactive,inactive,inactive,,,,,inactive,,
C[C@]12C=CC(=O)C=C1CC[C@@H]1[C@@H]2C(=O)C[C@@]2(C)[C@H]1CC[C@]2(O)C(=O)CO,inactive,inactive,,inactive,inactive,inactive,inactive,inactive,,,,,,inactive,
CC(=O)OC/C=C(\C)CCC=C(C)C,inactive,inactive,inactive,inactive,inactive,inactive,inactive,inactive,,,,,,,
CC(C)c1ccc(C(=O)N=C(N)N)cc1S(C)(=O)=O,inactive,inactive,inactive,inactive,inactive,inactive,inactive,inactive,,,,,inactive,inactive,
O=C(N[C@@H](Cc1ccccc1)[C@@H](O)C(=O)N1C[C@@H](O)[C@@H](O)C1)c1cc2cc(Cl)ccc2[nH]1,,inactive,inactive,inactive,inactive,inactive,inactive,inactive,71 µM (active),,,,inactive,inactive,
O=C(O)Cc1ccccc1Nc1c(Cl)cccc1Cl,,inactive,inactive,,inactive,inactive,,inactive,46.1 µM (active),86.4 µM (active),,71.7 µM (active),,,30.6 µM (active)
CC(=O)OCCOCCOCCOC(C)=O,inactive,inactive,inactive,inactive,inactive,inactive,,inactive,,,,,,,

Structure (SMILES),outcome [1],outcome [2],outcome [3],outcome [4],outcome [5],outcome [6],outcome [7],outcome [8],AC50 [1],AC50 [2],AC50 [7],AC50 [3],outcome [9],outcome [10],AC50 [4]
O=[N+]([O-])C(CO)(CO)CO,inactive,inactive,inactive,inactive,inactive,inactive,inactive,inactive,,,,,,,
O=c1c(O)c(-c2ccc(O)c(O)c2)oc2cc(O)cc(O)c12,inactive,,,inactive,inactive,,inactive,inactive,34.7 µM (active),44.4 µM (active) [middle of 4 runs],,22.8 µM (active) [middle of 4 runs],inactive,,
CCCCCCCC=O,inactive,,inactive,inactive,inactive,inactive,inactive,inactive,,,,,,inactive,
Oc1ccc2c(c1)OC[C@@H](N1CCC(O)(c3ccc(F)cc3)CC1)[C@H]2O,inactive,inactive,,inactive,inactive,inactive,,inactive,,,,,,inactive,
COc1ccc(C)cc1N,inactive,inactive,inactive,inactive,inactive,,,inactive,,,,,,,
COCCOC[C@H](CC1(C(=O)NC2CCC(C(=O)O)CC2)CCCC1)C(=O)Oc1ccc2c(c1)CCC2 (some centres undefined),inactive,inactive,inactive,inactive,inactive,inactive,,inactive,,,,,inactive,,
Cc1ccc(C)c(O)c1C,inactive,inactive,inactive,inactive,inactive,inactive,,inactive,,,,,,,
CNCc1cc(F)ccc1Oc1ccc(Cl)c(Cl)c1,inactive,inactive,,inactive,inactive,,inactive,inactive,,,,64.4 µM (active),,,
CCCCC(CC)COC(=O)CC(C(=O)OCC(CC)CCCC)S(=O)(=O)O (centres undefined),,,,inactive,inactive,inactive,,inactive,,79.2 µM (active) [middle of 4 runs],62.1 µM (active) [middle of 4 runs],79.2 µM (active) [middle of 4 runs],inactive,inactive,
CCCCOC(=O)CCCCCCCCC(=O)OCCCC,inactive,,inactive,inactive,inactive,inactive,,inactive,,,,,,inactive,
CCCCCCCCCCO,,inactive,inactive,inactive,inactive,inactive,inactive,inactive,,,,,,,
Cc1ccc(C(C)C)c(O)c1,,inactive,inactive,inactive,inactive,inactive,inactive,inactive,,73.2 µM (active),,86.6 µM (active),,,
Cc1nc(-c2ccc3c(c2)CCN(CCC2CCC(NC(=O)/C=C/c4ccc(F)cc4)CC2)CC3)no1 (centres undefined),,,inactive,inactive,inactive,inactive,inactive,inactive,,37.9 µM (active),,,inactive,,
CCc1c(C(=O)NN2CCCCC2)nn(-c2ccc(Cl)cc2Cl)c1-c1ccc(Br)cc1,,inactive,inactive,inactive,inactive,inactive,inactive,inactive,,,,,inactive,,
CCOC(=O)CCC(=O)OCC,,inactive,inactive,inactive,inactive,inactive,inactive,inactive,,,,,,,
O=c1[nH]cc(F)c(=O)[nH]1,,,,inactive,,inactive,inactive,inactive,,3.72 µM (active) and 3.09 µM (active) and 4.2 µM (active),1.68 µM (active),3.73 µM (active) and 4.64 µM (active) and 5.42 µM (active),,inactive,
Cc1oc(-c2ccccc2)nc1CCOc1cccc2c1ccn2CCC(=O)O,,inactive,inactive,inactive,inactive,,inactive,inactive,,,,,inactive,inactive,
CCOC(=O)C(C)(C)Oc1ccc(Cl)cc1,,inactive,inactive,inactive,inactive,inactive,inactive,,,,,,,,
Nc1nc(N)c2nc(CNc3ccc(C(=O)N[C@@H](CCC(=O)O)C(=O)O)cc3)cnc2n1,,inactive,inactive,inactive,inactive,inactive,,inactive,,0.158 µM (active),0.0649 µM (active),0.0582 µM (active),,inactive,
COc1cc(/C=C/C(=O)CC(=O)/C=C/c2ccc(O)c(OC)c2)ccc1O,,,,,,,,,,14 µM (active) and 39.4 µM (active) and 7.67 µM (active),80.7 µM (active) and 22.5 µM (active),14 µM (active) and 36.5 µM (active) and 7.12 µM (active),,,
Cc1cccc(C)c1O,,inactive,inactive,inactive,inactive,inactive,inactive,inactive,,,,,inactive,inactive,
